Compounds with a hit are over-represented: about 3.4% of the library has one in this group of screens.
IMPase Li inh: cell-permeable IMPase inhibitors with lithium potentiation. AID 1457. CHO-M1 cells, IP1 TR-FRET (IP-One), carbachol + lithium. hit rate 0.35% among 210,000. Potency, µM (top dose mostly 59.4 µM), for inactives: at the top dose activity, negative = IMPase inhibition, hits mostly inhibitors;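 further: IP1 builds up when IMPase is blocked and the TR-FRET signal falls; potency means the concentration at half of the fitted maximal effect; plate controls were basal vehicle for no effect and high inhibitor control for full effect; nearly all actives have a fitted effect of over 50% in size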
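Test compounds were applied to CHO-M1 cells previously cultured for 16–30 h at 2000 per well. A small lithium amount accompanied them; after 30 min at 37C, IP1 was quantified by TR-FRET.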
PNC assembly inh: blocks assembly of the perinucleolar compartment | PC3M PTB-GFP, PNC prevalence imaging, 16 h; active compounds read low | activity change (PNC), negative = inhibition, % at 10 µM | hit rate 3.1% among 140,000 | AID 2417;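 active means readout at or below -70, meaning at least 70% loss of cells showing the perinucleolar compartment, a nuclear body marking cancer cells; inconclusive means readout between -30 and a set limit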;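 further: plate controls were DMSO wells for no effect and camptothecin positive control wells for full effect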
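PC3M cells stably expressing PTB-GFP, 750–1000 cells/well, treated 16 h at 37 °C with compound (23 nl of library stock), in duplicate. After paraformaldehyde fixation and Hoechst stain, imaged at 20x; PNC prevalence scored by image analysis.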
HTT ATP protect: cytoprotection in Huntington HTT-Q103 PC12 cell model. PC12 HTT-Q103 induced, cytoprotection, ATP luminescence, 40 h. Potency, µM (highest dose often 56.4 µM), without a hit: cytoprotection (ATP increase), hits mostly activators. hit rate 0.14% among 230,000; further: potency means the concentration at half of the fitted maximal effect; % of control where 0% means no effect; nearly all actives have a fitted effect of over 45% in size
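PC12 cells stably carrying ecdysone-inducible Htt exon 1 (Q103)–GFP were induced with 100 nM tebufenozide (final) alongside library compounds in a dose series. Cytoprotection was scored as retained ATP by ATPlite luminescence.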
IMPase inh: membrane-permeable compound that blocks inositol monophosphatase; inhibition (IP1 accumulation), % at 46.1 µM; AID 901; CHO-M1 cells, IP1 accumulation, HTRF TR-FRET ratio; 120,000 tested, under 10 active; P97697; active means well fitted curve in the direction sought with a large enough effect in the signal ratio, not every such curve was filed as active; inconclusive means small, poorly fitted or top-dose-only effect, or a change in a side signal; inactive means no such curve, though single readings can be large or run the other way; the % refers to the signal ratio;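 further: cells stimulated with carbachol in lithium chloride buffer; plate controls were DMSO basal wells for no effect and reference inhibitor wells for full effect; higher means more IMPase inhibition seen as more IP1 and lower FRET ratio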
Target sequence (P97697 whole entry, looked up): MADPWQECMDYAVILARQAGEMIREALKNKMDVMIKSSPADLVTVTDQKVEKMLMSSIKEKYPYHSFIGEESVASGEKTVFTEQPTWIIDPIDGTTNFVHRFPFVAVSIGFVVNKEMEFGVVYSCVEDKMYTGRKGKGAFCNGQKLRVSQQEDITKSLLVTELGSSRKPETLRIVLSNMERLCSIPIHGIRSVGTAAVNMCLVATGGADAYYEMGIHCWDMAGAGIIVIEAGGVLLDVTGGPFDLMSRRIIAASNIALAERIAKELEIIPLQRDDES
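Seeded CHO-M1 cells were dosed with compound at up to 46 uM, stimulated with carbachol for 30 min, then lysed in IP-One detection reagents. Higher IP1 lowers the TR-FRET signal.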
NPSR antagonist: blocks cAMP signaling of the human neuropeptide S receptor; Q6W5P4; CHO-NPSR cells, cAMP TR-FRET, antagonist mode; Potency, µM (doses to about 38.3 µM), without a hit: top-dose activity change, negative = inhibition, most hits filed as inhibitors; hit rate 1% among 220,000; AID 1461; further: potency means the concentration at half of the fitted maximal effect; on the % scale 0 is the no-effect control and ±100 the full control effect; nearly all actives have a fitted effect of over 50% in size
Target sequence (Q6W5P4 whole entry, looked up): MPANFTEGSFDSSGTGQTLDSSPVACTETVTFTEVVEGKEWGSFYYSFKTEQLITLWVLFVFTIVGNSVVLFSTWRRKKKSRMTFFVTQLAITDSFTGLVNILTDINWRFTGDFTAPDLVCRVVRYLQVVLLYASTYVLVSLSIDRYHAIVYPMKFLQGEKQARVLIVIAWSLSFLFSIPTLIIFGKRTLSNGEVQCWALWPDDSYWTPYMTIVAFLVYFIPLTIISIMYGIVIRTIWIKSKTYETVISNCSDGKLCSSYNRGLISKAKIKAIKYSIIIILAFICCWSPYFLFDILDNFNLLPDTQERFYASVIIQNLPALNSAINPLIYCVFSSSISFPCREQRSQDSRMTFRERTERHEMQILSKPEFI
HTT aggregate: inhibitors of mutant huntingtin aggregate formation in PC12 cells. AID 1688. hit rate 1.1% among 220,000. Potency, µM (highest dose often 46.1 µM), without a hit: top-dose activity change, negative = inhibition, actives largely listed as inhibitors. PC12 HttQ103-GFP aggregates, Acumen cytometry, 40 h; further: potency means the concentration at half of the fitted maximal effect; on the % scale 0 is the no-effect control and ±100 the full control effect; nearly all actives have a fitted effect of over 60% in size
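PC12/HTTQ103-GFP, ecdysone-inducible; teb 100 nM; cpd qHTS titration; GFP aggregates read on laser cytometer, Ex 488/Em 500-530 nm.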
* = called active by the depositor; u = inconclusive; x = no result given; ! = not confirmed by another sample; [ ] = remark or other dose. Unless noted, the call rests on the fitted dose curve; in most records, active means well fitted curve in the direction sought with a large enough effect; inconclusive means small, poorly fitted or top-dose-only effect, or another doubt; inactive means no such curve, though single readings can be large; an effect the other way counts as inactive or inconclusive.

SMILES | IMPase Li inh | PNC assembly inh | HTT ATP protect | IMPase inh | NPSR antagonist | HTT aggregate
CN(C)c1nc(NS(=O)(=O)c2ccc(Cl)cc2)nc(N(C)C)n1 | 3%[38.3 µM] | -121* | 3%[10 µM] | -1 | -11%[46.1 µM] | 7%
COC(=O)c1ccc(C(NC(=O)OCc2ccccc2)/C(C)=C/[C@@H](C)C(=O)NCCN2CCOCC2)cc1 (stereo partly drawn) | -2% | x | 10% | x | x | x
C=CCNC(=S)NNC(=O)c1ccc(OC(C)C)cc1 | -6%[38.3 µM] | -91* | -4%[10 µM] | 7 | -14%[46.1 µM] | u
Cc1ccc(OC2C(O)COC2/C=C/C#Cc2ccc(C(C)(C)C)cc2)cc1 (stereo not drawn) | x | x | -2%[10 µM] | x | x | x
COc1ccc(OC)c(S(=O)(=O)n2cnc3cc(C)c(C)cc32)c1 | 16%[38.3 µM] | 24 | -3% | 2 | u | 5%
Cc1nc(SCc2ccccc2)c([N+](=O)[O-])[nH]1 | -5% | -107* | x | x | -4% | -17%
Cc1cccc(C)c1NC(=O)C(C)c1ccc(-c2ccccc2)c(F)c1 (stereo not drawn) | 0%[38.3 µM] | -3 | -29% | 8 | u | 18µM*
NC(=O)c1cc2ccncc2c2ccccc12 | x | x | -2%[10 µM] | x | -17% | 2.5µM*
CN(c1cccc(NC(=O)c2ccc(C(C)(C)C)cc2)c1)S(C)(=O)=O | 20% | x | -164% | x | 16% | 11µM*
COc1cccc([C@@H]2Oc3ccc(Br)cc3C(=O)[C@H]2OC(=O)Nc2ccc(C)c(Br)c2)c1 | 14% | x | u | x | x | x
COC(=O)c1sccc1N/N=C/c1ccc(OC)c(OC)c1OC | 15% | u | 24%[10 µM] | x | -10% | 16%
Cc1nc2c(=O)n(C)c(=O)n(C)c2nc1Cl | -9% | 0 | -90%[10 µM] | x | -31% | 10µM*
Cn1c(=O)c2c(ncn2CCO)n(C)c1=O | 16% | x | 2.5µM*! | 3[20.6 µM] | 23% | 4%
Cc1cc(NC(=O)CSc2nnc(-c3ccncc3)n2N)ccc1Br | -2%[38.3 µM] | -89* | -5% | -7 | 3%[46.1 µM] | -13%
CCOC(=O)C1CCCN(C(=O)c2cn(CC(C)C)c(=O)c3cc(OC)c(OC)cc23)C1 (stereo not drawn) | 4% | -100* | 7%[10 µM] | -1 | -4%[46.1 µM] | 31%
CCn1c(=NC(=O)C2COc3ccccc3O2)sc2c(OC)ccc(OC)c21 (stereo not drawn) | x | x | 11%[10 µM] | x | -52% | 0%[9.22 µM]
Cc1cccc2cc3c(nc12)SC(=NCC1CCCO1)N(Cc1ccco1)C3 (stereo not drawn) | x | -27 | 8%[10 µM] | 6 | 10µM* | -19%
CC(=O)c1cc(C)oc1C | -8% | x | -63% | x | x | x
COC(=O)NNS(=O)(=O)c1ccc(C)cc1 | -6% | -99* | x | x | 7% | 2%
O=C(CSc1nnc2scc(-c3ccc(Cl)cc3)n12)Nc1cccc(C(F)(F)F)c1 | x | x | x | 1 | x | x
O=C(c1ccco1)N1CCC2(CC1)CCN(c1ccccn1)CC2 | 23% | x | 7% | x | x | x
COc1cc(C2C(C#N)=C(N)Oc3cc(N)ccc32)cc(OC)c1OC (stereo not drawn) | 0% | -89* | -79%[10 µM] | 3 | 20% | 2%
CCOC(=O)CC(=O)Nc1ccc(C(=O)OCC)cc1 | 14%[38.3 µM] | 2 | -5% | 10 | -3%[46.1 µM] | -11%
COc1cccc2c1C(=O)c1c(O)c3c(c(O)c1C2=O)C[C@@](O)(C(=O)CO)C[C@@H]3OC1C[C@@H](N)[C@H](O)[C@H](C)O1 (stereo partly drawn) | 17% | x | -183% | x | x | x
COc1cccc(C(=O)N/N=C(\CC(C)C)c2ccccc2)c1 | 4% | u | x | x | -11% | -16%
SMILES | IMPase Li inh | PNC assembly inh | HTT ATP protect | IMPase inh | NPSR antagonist | HTT aggregate
CCn1c(SCC(=O)N2CCCc3ccccc32)nnc1-c1ccoc1C | 4% | -100* | -2%[10 µM] | 4 | 4%[46.1 µM] | 3%
CCc1cc(SC#N)cc(C)c1NC(=O)CCl | 22% | 29 | -4%[10 µM] | x | 26% | -12%
O=C(Nc1ccc(Cl)c(Cl)c1)Nc1nnc(CSc2ccccc2)s1 | 8% | 20 | 26%[10 µM] | x | -40% | 2.8µM*
FC(F)(F)c1ccccc1-c1ccc2ncnc(NCc3cccs3)c2c1 | 19% | x | -111% | x | x | x
CCCCCCCCn1ccc(=N)cc1 | x | x | -64%[10 µM] | x | -20% | -45%[9.22 µM]
CCC1CCc2c(sc3ncnc(N4CCOCC4)c23)C1 (stereo not drawn) | 23%[38.3 µM] | -126* | -14%[10 µM] | -1 | -23%[46.1 µM] | u
C/C(CC(=O)N(C(C)C)C(C)C)=N\NC(=O)COc1ccc(Br)cc1Br | 21% | -109* | x | x | 6% | 0%
Fc1ccc(-n2c(-c3ccc4ccccc4n3)n[nH]c2=S)cc1 | 3% | x | 32%[10 µM] | x | -2% | 15%[9.22 µM]
COc1ccc(S(=O)(=O)Cc2ccc(C(=O)N3CCCC3)o2)cc1 | 2%[38.3 µM] | u | -38% | -1 | -3%[46.1 µM] | -19%
O=C(N/N=C/c1cc(Br)ccc1O)C(=O)Nc1ccccc1OC(F)(F)C(F)F | -4%[38.3 µM] | 42 | -46% | -19 | u | 8.9µM*
CCOC(=O)CCCSc1nnc(CCCCCN2C(=O)c3cccc4cccc(c34)C2=O)o1 | 25% | -30 | 2.5µM* | -1 | -28%[46.1 µM] | u
C/C=C1\C(=O)C[C@H]2[C@@H]3CCC4=CC(=O)CC[C@]4(C)[C@H]3CC[C@]12C | 18% | x | 24% | x | x | x
Cc1ccc(-c2nc3ccccc3o2)cc1NC(=S)NC(=O)/C=C/c1ccco1 | 1%[38.3 µM] | 50 | -41% | 2 | -20%[46.1 µM] | 30%
COc1ccccc1/C=N/NC(=O)Cn1cnc([N+](=O)[O-])n1 | -2% | x | -20% | x | 26% | 13%
CCCc1cc(C(=O)OC)c(NC(=O)c2cc(C)on2)s1 | 17% | -87* | u | -10 | -13% | -7%
COC(=O)CC1C(=O)NCCN1C(=S)Nc1ccccc1 (stereo not drawn) | -6% | 90 | -3%[10 µM] | x | 12% | 4%
O=C(NCCCN1CCCC1=O)C1CCN(S(=O)(=O)N2CCOCC2)CC1 | 13%[38.3 µM] | -84* | 2%[10 µM] | -3 | -5%[46.1 µM] | 7%

Bioassay records: PubChem BioAssay, National Center for Advancing Translational Sciences (NCATS)
